This is an account of results in PubChem BioAssay (NCI).

Structures are written as SMILES. This is part of a sample that, as a whole, favours compounds with a hit. Of some 83,000 tested, about 20% had one in any assay.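 Growth was measured after 48 h exposure to one concentration of compound in 96-well plates. Values under 10 count as active.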 Unmarked numbers belong to inactive results. Activity calls are given as the source filed them.

The experiment deals with SK-MEL-5 melanoma. Kind of experiment: NCI-60 one-dose screen, 48 h (100 = growth as untreated, 0 = no growth, -100 = all killed). The following applies: 10 µM unless noted. As to the method: Growth inhibition of the SK-MEL-5 human tumor cell line is measured as a screen for anti-cancer activity. Cells are grown in 96 well plates and exposed to the test compound for 48 hours. Compounds are tested at a single concentration, which is 10^-5 M for most compounds. The reported endpoint is percent growth (GI% or GIPRCNT), where numbers from 0 - 100% represent growth inhibition, and numbers from -100% - 0 represent cell death. For example, a value of 40 represents 60% growth inhibition. A value of 0 means no net growth occurred over the course of the experiment. A value of -40 indicates 40% of cells at the beginning of the experiment died by the end of the experiment. A value of -100 means all cells are dead at the end of the experiment.
NCI-60 Human Tumor Cell Lines Screen was performed using the standard one-dose NCI protocol, which is described in more detail at https://dtp.cancer.gov/discovery_development/nci-60/default.htm.
Compounds with GIPRCNT values below 10 were considered active. Activity score was based on GIPRCNT using the following formula: […]
Score is 0 for GIPRCNT values of 100 or above, 50 for GIPRCNT values of 0, and 100 for GIPRCNT values of -100.
Regarding `CN(C)c1ccc(N=Nc2ccc3ccccc3c2)cc1`, the growth was 87.3%.

As for `Nc1ccc2c(c1)Cc1cc(NC(=O)C(F)(F)F)ccc1-2`, the growth was 98.4%.

`CCN(CC)CCS(=O)(=O)CCNc1ccnc2cc(Cl)ccc12`: the growth was 29.5%.

For the molecule `O=C1CC(c2ccc3c(c2)OCO3)Nc2ccccc21` (stereo not given), the growth was 18.9%.

For the molecule `O=[N+]([O-])c1cc(CCl)ccc1OCCBr`, the growth is 98.6%.

For the molecule `CC1(C)C(=O)/C(=C\c2cccnc2)C[C@]2(C)[C@H]3CC[C@@H]4[C@H]5[C@H](C(=O)/C=C/c6cccnc6)CC[C@]5(C(=O)O)CC[C@@]4(C)[C@]3(C)CC[C@@H]12`, the growth is -73.5% [100 µM] (active).

With `CCN(CC)CCCCCCNc1cccc2cc(Br)cnc12`, the growth is 94.7%.

As to `COc1cc2c(=O)[nH]c3cc([N+](=O)[O-])ccc3c2cc1[N+](=O)[O-]`, the growth was 41.3%.

As for `Cc1ccc2c(n1)C(=O)C(Cl)=C(Nc1ccc(N3CCN(C)CC3)cc1)C2=O`, the growth was 10.4%.

With `COc1cc(OC)cc(C(=O)Nc2cc(-c3cccnc3)nc(NCCCN3CCOCC3)n2)c1`, the growth was 68.3%.

As to `Cc1cccc(C[C@H](NC(=O)Nc2ccc(C)cc2F)C(=O)N[C@@H]2C(=O)N3C[C@H](O)C[C@H]3C(=O)N3CCN(C)C[C@H]3C(=O)N[C@@H](C)C(=O)N3C[C@H](C)C[C@H]3C(=O)O[C@H]2C)c1`, the growth was 66.3%.

For the molecule `COc1cc2c(c(Br)c1N)-c1cc(Br)c(N)cc1C2=O`, the growth was 56.5%.

For the molecule `COc1ccc(N(c2nc(-c3ccc([N+](=O)[O-])cc3)cs2)C(C)C)cc1`, the growth is 78.9%.

In the case of `COC(=O)c1c(C)[nH]c(/C=C2\N=C(c3ccc[nH]3)C=C2OC)c1C`, the growth is -99.7% (active).

As for `CN(C)c1cc(NN=C(c2ccc(O)cc2)c2ccc(O)cc2)c([N+](=O)[O-])cc1[N+](=O)[O-]`, the growth was 26%.

In the case of `CC(=O)OC[C@]12CC[C@@H]([C@@H](C)C(N)=O)[C@@H]1[C@H]1CC[C@@H]3[C@@]4(C)CC[C@H](OC(C)=O)C(C)(C)[C@@H]4CC[C@@]3(C)[C@]1(C)CC2`, the growth was -71.9% [100 µM] (active).

Regarding `CCCCCCCCCCCCCC[n+]1cccc(C(N)=O)c1`, the growth was -90.9% (active).

`C[n+]1c2ccccc2nc2c(N)cc(N)cc21`: the growth was 56.9%.

Regarding `CCN(CC)c1ccc(/C=C/C=C2\NC(=O)NC2=O)cc1`, the growth was 8.64% (active).

On to `C=C(C)[C@@H]1CC[C@]2(C(=O)N3CCN(C)CC3)CC[C@]3(C)[C@H](CC[C@@H]4[C@@]5(C)C/C(=C/c6ccncc6)[C@H](O)C(C)(C)[C@@H]5CC[C@]43C)[C@@H]12`, for which the growth was -82.4% [100 µM] (active).

As to `COc1ccc(C2CC(c3ccc4ccccc4c3)=NN2c2nc(O)c(C3=c4cc(OC)ccc4=NC3=O)s2)cc1` (stereo not given), the growth is -93.3% (active).

As for `Fc1ccc(NC(=S)c2ccccc2)cc1`, the growth is 101%.

For the molecule `Brc1ccc(-c2nnc3c4[nH]ccc4ncn23)cc1`, the growth is 93.3%.

For `CCOC(=O)c1sc2nc(-c3cc(OC)c(OC)c(OC)c3)nc(N3CCOCC3)c2c1C`, the growth was 2.9% (active).

Turning to `CCOC(=O)c1nn(C2CCCCO2)c2ccc(NC(=O)CN3CCCC3)cc12` (stereo not given), the growth is 103%.

As to `O=C(NCCCNC(=O)OCc1ccc2c(Br)cc(Br)c(O)c2n1)OCc1ccc2c(Br)cc(Br)c(O)c2n1`, the growth was -77.7% (active).

Take `CC(C)C1=NOC(=O)C1=Cc1cn(-c2ccccc2)nc1-c1cccc([N+](=O)[O-])c1`: the growth was 90%.

Turning to `COC(=O)[C@@H](NC(=O)NC(=O)NC(=O)CI)C(C)C`, the growth was 85.2%.

With `Cn1cc(-c2noc(C(=O)c3cn(C)c4ncc(Br)cc34)n2)c2ccccc21`, the growth is 95.6%.

On to `O=C1COCCN1c1ccc(NCc2cn(Cc3cccc4ccccc34)c3ccccc23)cc1`, for which the growth was 82.1%.

As to `Cc1cccc(/C=C2\N=C(c3ccccc3)N(c3ccc(S(N)(=O)=O)cc3)C2=O)c1`, the growth is 88.5%.

`CO[C@H]1CC[C@@]2(C)C(=CC[C@H]3[C@@H]4C[C@H](O)C[C@@]4(C)CC[C@@H]32)C1`: the growth is 30.9%.

Regarding `c1cc2ccc3cc2cc1CNCCN1CCNCc2ccc4ccc(cc4c2)CNCCN(CCNC3)CCNCc2ccc3ccc(cc3c2)CNCC1`, the growth was 88.6%.

Turning to `CCCCNC(=O)NS(=O)(=O)Cc1ccccc1`, the growth is 107%.

Regarding `O=C1CN(Cc2ccc(C(=O)NO)cc2)C(=O)[C@@H](Cc2ccccc2)N1`, the growth was 107%.

As for `O=C(NCc1ccccc1)C(Cl)Cl`, the growth is 101%.

Regarding `CCN(CC)CCSC(=O)C(O)(c1ccccc1)C1CCCC1` (stereo not given), the growth is 117%.

For the molecule `Cc1ccc(S(=O)(=O)N/N=C2\CC3CCC2(C)C3(C)C)cc1` (stereo not given), the growth was 101%.

Turning to `CCN1c2ccccc2C(Cl)(c2ccc(N(C)C)cc2)c2ccccc21`, the growth is 78.9%.

As for `COc1ccc(-c2nc3ccccn3c2/C=C/C(=O)c2cc(OC)c(OC)c(OC)c2)cc1OC`, the growth is -86.7% (active).
